Measurements from PubChem BioAssay (NCATS).
Records with an inconclusive call do not appear. Entries that show only a call come without a potency. Calls of active or inactive are those of the source. The call rests on the fitted dose curve; in most records, active means well fitted cell-killing curve with a large enough effect; inconclusive means small, poorly fitted or top-dose-only effect; inactive means flat fitted curve, though single readings scatter.
Further: nearly all actives have a fitted effect of over 55% in size.
Potency means the concentration at half of the fitted maximal effect.

Assay: Cell Viability - LYMP2-013 (AID 970)
Settings: LYMP2-013 lymphoblastoid cells viability; series mostly up to 92.2 µM
How it was run: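 qHTS; 2500 lymphoblastoid cells/well; 5 hr 37 C settle; cpd 24 hr 37 C; CellTiter-Glo, 30 min RT; luminescence. AC50 = Hill fit.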
With `O=C(O)COc1ccc(Cl)cc1Cl` the Potency was “inactive”.
In the case of `CNC(=O)O/N=C/C(C)(C)SC`, the Potency is reported as “inactive”.
For `CCNc1nc(Cl)nc(NC(C)C)n1`, the Potency was “inactive”.
For `C=CCc1ccc(OC)cc1`, the Potency was “inactive”.
In the case of `ClC1=C(Cl)C2(Cl)C3C4CC(C5OC45)C3C1(Cl)C2(Cl)Cl` (stereo not given), the Potency is reported as 39.8 µM (active).
In the case of `ClC(Cl)=C(c1ccc(Cl)cc1)c1ccc(Cl)cc1`, the Potency is reported as “inactive”.
With `C/C=C/c1ccc2c(c1)OCO2` the Potency was “inactive”.
With `C=CCc1ccc2c(c1)OCO2` the Potency was “inactive”.
With `COP(=S)(OC)Oc1ccc([N+](=O)[O-])cc1` the Potency was “inactive”.

Assay: Cell Viability - LYMP2-015 (AID 971)
Settings: LYMP2-015 lymphoblastoid cell viability; series mostly up to 92.2 µM
How it was run: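 Luminescent ATP read-out (CellTiter-Glo) served as the viability measure after lymphoblastoid cells were exposed to compounds for 24 hours at 37 C. Concentration-response data were fitted with the Hill equation to give AC50.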
With `O=C(O)COc1ccc(Cl)cc1Cl` the Potency was “inactive”.
In the case of `O=S1OCC2C(CO1)C1(Cl)C(Cl)=C(Cl)C2(Cl)C1(Cl)Cl` (stereo not given), the Potency is reported as “inactive”.
For `CNC(=O)O/N=C/C(C)(C)SC`, the Potency was “inactive”.
With `CCNc1nc(Cl)nc(NC(C)C)n1` the Potency was “inactive”.
For `C=CCc1ccc(OC)cc1`, the Potency was “inactive”.
In the case of `ClC1=C(Cl)C2(Cl)C3C4CC(C5OC45)C3C1(Cl)C2(Cl)Cl` (stereo not given), the Potency is reported as 39.8 µM (active).
In the case of `ClC(Cl)=C(c1ccc(Cl)cc1)c1ccc(Cl)cc1`, the Potency is reported as “inactive”.
For `CCc1cccc(CC)c1N(COC)C(=O)CCl`, the Potency was 50.1 µM (active).
In the case of `C/C=C/c1ccc2c(c1)OCO2`, the Potency is reported as “inactive”.
With `C=CCc1ccc2c(c1)OCO2` the Potency was “inactive”.
With `COP(=S)(OC)Oc1ccc([N+](=O)[O-])cc1` the Potency was “inactive”.

Assay: Cell Viability - LYMP2-017 (AID 972)
Settings: LYMP2-017 lymphoblastoid cell viability; series mostly up to 92.2 µM
How it was run: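 2500 cells/well, 5 h 37 C; cpd 24 h 37 C in complete medium; CellTiter-Glo, 30 min RT; luminescence (ATP). AC50 via Hill fit, qHTS.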
In the case of `O=C(O)COc1ccc(Cl)cc1Cl`, the Potency is reported as “inactive”.
In the case of `CCOCN(C(=O)CCl)c1c(C)cccc1CC`, the Potency is reported as 50.1 µM (active).
For `CNC(=O)O/N=C/C(C)(C)SC`, the Potency was “inactive”.
In the case of `CCNc1nc(Cl)nc(NC(C)C)n1`, the Potency is reported as “inactive”.
In the case of `C=CCc1ccc(OC)cc1`, the Potency is reported as “inactive”.
For `ClC(Cl)=C(c1ccc(Cl)cc1)c1ccc(Cl)cc1`, the Potency was “inactive”.
For `C/C=C/c1ccc2c(c1)OCO2`, the Potency was “inactive”.
With `C=CCc1ccc2c(c1)OCO2` the Potency was “inactive”.
With `COP(=S)(OC)Oc1ccc([N+](=O)[O-])cc1` the Potency was “inactive”.

Assay: Cell Viability - LYMP2-019 (AID 973)
Settings: LYMP2-019 lymphoblastoid cell line viability; series mostly up to 92.2 µM
How it was run: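 Luminescent ATP read-out (CellTiter-Glo, 30 min room temperature) served as the viability measure after 24 hr treatment of lymphoblastoid cells at 37 C. Concentration-response data were fitted to the Hill equation for AC50.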
For `O=C(O)COc1ccc(Cl)cc1Cl`, the Potency was “inactive”.
In the case of `O=S1OCC2C(CO1)C1(Cl)C(Cl)=C(Cl)C2(Cl)C1(Cl)Cl` (stereo not given), the Potency is reported as “inactive”.
In the case of `CNC(=O)O/N=C/C(C)(C)SC`, the Potency is reported as “inactive”.
In the case of `CCNc1nc(Cl)nc(NC(C)C)n1`, the Potency is reported as “inactive”.
For `C=CCc1ccc(OC)cc1`, the Potency was “inactive”.
With `ClC1=C(Cl)C2(Cl)C3C(Cl)C=CC3C1(Cl)C2(Cl)Cl` (stereo not given) the Potency was “inactive”.
In the case of `ClC(Cl)=C(c1ccc(Cl)cc1)c1ccc(Cl)cc1`, the Potency is reported as “inactive”.
For `CCc1cccc(CC)c1N(COC)C(=O)CCl`, the Potency was 50.1 µM (active).
In the case of `C/C=C/c1ccc2c(c1)OCO2`, the Potency is reported as “inactive”.
For `C=CCc1ccc2c(c1)OCO2`, the Potency was “inactive”.
With `COP(=S)(OC)Oc1ccc([N+](=O)[O-])cc1` the Potency was “inactive”.
